PubChem BioAssay (NCI)
This is part of a sample that, as a whole, favours compounds with a hit. Of some 79,000 tested, about 15% had one in any assay. No stated cut-off is given here; in the data, active means growth inhibition above about 70%; inactive means the rest.

Experiments:
[1] = NCI Yeast Anticancer Drug Screen. Data for the rad50 strain (AID 155);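 further: 0% = growth of vehicle-only cultures of the same strain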; conditions: S. cerevisiae rad50 strain growth inhibition; at 50.0 µM; hits give high values
In short: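 Genetically altered yeast (DNA repair pathway); compound treatment; growth inhibition vs vehicle ctrl.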

[2] = NCI Yeast Anticancer Drug Screen. Data for the mec2-1 strain (AID 157); conditions: S. cerevisiae mec2-1 strain, at 50.0 µM, hits give high values
In short: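 mec2-1 yeast strain, carrying an alteration in DNA damage repair or cell cycle control, was exposed to compounds; growth inhibition was measured relative to vehicle-treated controls.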

[3] = NCI Yeast Anticancer Drug Screen. Data for the sgs1 mgt1 strain (AID 161);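 further: 0% = growth of cultures given vehicle only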; conditions: S. cerevisiae sgs1 mgt1 strain, at 50.0 µM, hits give high values
In short: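 Growth of a repair-deficient yeast mutant was monitored after compound treatment and expressed as inhibition relative to vehicle-treated cultures.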

[4] = NCI Yeast Anticancer Drug Screen. Data for the cln2 rad14 strain (AID 165);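 further: 0% = growth equal to vehicle treated cultures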; conditions: S. cerevisiae cln2 rad14 strain, at 50.0 µM, hits give high values
In short: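 Yeast carrying cln2 and rad14 alterations (cell cycle control and DNA damage repair) were exposed to compounds. Growth inhibition was measured against vehicle-treated controls.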

[5] = NCI Yeast Anticancer Drug Screen. Data for the bub3 strain (AID 167); conditions: S. cerevisiae bub3 mutant strain, at 50.0 µM, hits give high values
In short: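 Yeast carrying a defined mutation is treated with each compound, and growth is compared with that of vehicle-exposed cells to give inhibition.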

[6] = NCI Yeast Anticancer Drug Screen. Data for the mlh1 rad18 strain (AID 175); conditions: S. cerevisiae mlh1 rad18 strain growth inhibition; at 50.0 µM; hits give high values
In short: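 Growth inhibition of the yeast strain was measured after compound exposure and expressed relative to vehicle-treated controls. The strain carries defined defects in DNA damage repair.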

Measured: growth inhibition

COc1cc(/C(C#N)=C/c2ccccn2)c([N+](=O)[O-])cc1OC
inactive: [1] -7.9% | [2] -2% | [3] 6% | [4] -36.6% | [5] 4.5% | [6] -5.9%

COc1cc(C(=O)C/C(CCC(=O)Nc2ccccc2[N+](=O)[O-])=N\NC(=O)C(N)=O)ccc1O
inactive: [1] -20.5% | [2] 9.8% | [3] -47.4% | [4] 5.9% | [5] -16.2% | [6] -24.4%

O=C(Cc1ccc(Cl)cc1)NCCc1ccccc1
inactive: [1] -1.4% | [2] -14.6% | [3] -5.15% | [4] 32.9% | [5] 18.4% | [6] 7.3%

O=C1C(SCCO)=C(SCCO)C(=O)c2[nH]cnc21
inactive: [1] 13.8% | [2] -10.4% | [3] 6.5% | [4] -0.85% | [5] 6.8% | [6] 4.15%

C/C(=N/NC(N)=S)c1c[nH]c(=O)[nH]c1=O
inactive: [1] -3% | [2] -16.6% | [3] -4.45% | [4] -9.6% | [5] -5.95% | [6] -7.35%

CCCCN(C)CC(C)O (stereo unspecified)
inactive: [1] -10.7% | [2] -12.2% | [3] -13.8% | [4] -24.3% | [5] 4.85% | [6] -22.2%

C=C(C)[N+]([O-])=NC
inactive: [1] -6.75% | [2] 3.5% | [3] -2.8% | [4] 30.1% | [5] -10.8% | [6] 0.75%

CCCCCCCCCCCc1noc2c1C(=O)C(O)CC2 (stereo unspecified)
inactive: [1] 36.5% | [2] -3.05% | [3] -1.05% | [4] 40.4% | [5] -69% | [6] 5.25%

CC1=NN(c2ccccc2)C(=O)/C1=C1\SC(c2ccccc2)(c2ccccc2)c2ccccc21
inactive: [1] -29.4% | [2] 0.9% | [3] 1.8% | [4] 7.95% | [5] 23.2% | [6] -30.4%

CC1=C(C#N)C(C#N)(C#N)C(NN(C)C)C1 (stereo unspecified)
inactive: [1] 8.3% | [2] 20.9% | [3] 1.5% | [4] -8.6% | [5] -15.9% | [6] -40%

COC1(OC)C(Cl)=C(Cl)C2C1C1(Cl)C(Cl)=C(Cl)C2(Cl)C1(OC)OC (stereo unspecified)
inactive: [1] 39.9% | [2] 10.1% | [3] 1.7% | [4] 13.6% | [5] 2.2% | [6] 5.3%

COc1ccc2ccc3c(CCN(C)C#N)cc4c(c3c2c1OC(C)=O)OCO4
inactive: [1] 11.7% | [2] -2.15% | [3] -8.9% | [4] 6.6% | [5] -0.95% | [6] 0.15%

COc1ccc(OC)c(N=Cc2ccc(C=Nc3cc(OC)ccc3OC)cc2)c1
inactive: [1] -8% | [2] -12.3% | [3] -10.6% | [4] 4.7% | [5] -9% | [6] -5.8%

O=C(CC(=O)N(C(=O)c1ccccc1)c1ccc(Cl)cc1)N/N=C\c1ccccc1O
inactive: [1] 1.35% | [2] -5.4% | [3] 5.45% | [4] -1.85% | [5] 19.9% | [6] -15.4%

CC(=O)CC(=O)OC1CCCC(C)C1 (stereo unspecified)
inactive: [1] -9.55% | [2] 1% | [3] -17.9% | [4] -39.4% | [5] -22.8% | [6] -15.2%

CCCCS(=N)(=O)CC[C@H](N)C(=O)O (stereo partly specified)
inactive: [1] 2.3% | [2] -22.6% | [3] -25.1% | [4] -1.4% | [5] -47% | [6] -9.85%

C=CCc1cc(C(=O)C(=O)c2cc(CC=C)c(OC(C)=O)c(OC)c2)cc(OC)c1OC(C)=O
inactive: [1] 3.2% | [2] 6.75% | [3] 6.45% | [4] 6.8% | [5] -5.85% | [6] 8.25%

CN(CCO)CCC1COc2ccccc2O1 (stereo unspecified)
inactive: [1] 2.1% | [2] -29.6% | [3] 0.25% | [4] 12.1% | [5] -1.05% | [6] 1.25%

CN(C)c1nnnn1-c1c(N)n(C)c(=O)n(C)c1=O
inactive: [1] -30.1% | [2] -23.2% | [3] 0% | [4] 6.4% | [5] -26.8% | [6] -27.1%

C=CCOC(=O)Nc1ccc(C)c(NC(=O)OCC=C)c1
inactive: [1] -28.3% | [2] -45% | [3] -9.1% | [4] -25.5% | [5] -12.6% | [6] -33.1%

COc1cc([N+](=O)[O-])ccc1NC(=O)C(Br)C(Br)c1ccccc1 (stereo unspecified)
inactive: [1] 11.7% | [2] -5.9% | [3] 10.6% | [4] -1.4% | [5] 12.5% | [6] 15.6%
